Compound activity: PubChem, National Center for Advancing Translational Sciences (NCATS)
Only a selection was taken, and hits are over-represented in it overall.
HT1080 IDH1KD tx: kills HT-1080 cells with IDH1 knockdown. HT-1080 IDH1 knockdown viability, ATP luminescence, 48 h. Potency, µM (doses to about 46.1 µM), for the others: top-dose activity, negative = toxicity, hits mostly cytotoxic. hit rate 2% among 360,000. AID 686971;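 further: potency means the concentration at half of the fitted maximal effect; 0% = DMSO wells and -100% = cell-free medium wells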
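IDH1KD HT-1080 cells, 750/well, RPMI + 5% FBS; compound pinned after 2 h settling; 48 h, 37 °C; CellTiter-Glo luminescence; % activity normalised to DMSO and no-cell wells; curves fitted, classed by r2 and efficacy.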
IL1B secr inh: inhibitors of inflammasome signaling (IL-1 beta secretion). THP-1 LPS/ATP IL-1B secretion, AlphaLISA, 16 h; active compounds read low. activity change, % at 57.5 µM. hit rate 4.7% among 360,000. AID 743279; in the data active means activity change below about -50%; inconclusive means mostly about -30% to -49%
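Secreted IL-1B measured by AlphaLISA bead assay after 16 h compound exposure of THP-1 cells; compounds (final up to 57.5 uM) added 1 h before LPS (250 ng/mL) and ATP (1.25 mM) stimulation; lower signal means less secretion.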
TDP1 cell noCPT: qHTS for Inhibitors of human tyrosyl-DNA phosphodiesterase 1 (TDP1): qHTS in cells in absence of CPT; hit rate 15% among 420,000; DT40 Tdp1-/- hTDP1 cells, no CPT, ATP luminescence, 48 h; Potency, µM (series often up to 46.2 µM), for the others: at the top dose activity change, negative = growth inhibition, actives largely listed as inhibitors; further: potency means the concentration at half of the fitted maximal effect; nearly all actives have a fitted effect of over 55% in size
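Chicken DT40 Tdp1-/- cells complemented with human TDP1, screened without camptothecin (DMSO vehicle only), 400 cells/well. Compounds pin-transferred, cells incubated at 37 °C for at least 48 hr. Growth read as ATP-dependent luminescence (CellTiter-Glo, 30 min at RT).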
ALOX12 inh: inhibitors of human 12S-lipoxygenase ALOX12; P18054; purified 12hLO, xylenol orange hydroperoxide absorbance; Potency, µM (series often up to 108 µM), for inactives: top-dose activity change, negative = inhibition, usual class: inhibitors; hit rate 1.1% among 580,000; further: potency means the concentration at half of the fitted maximal effect
Target sequence (P18054 whole entry, looked up): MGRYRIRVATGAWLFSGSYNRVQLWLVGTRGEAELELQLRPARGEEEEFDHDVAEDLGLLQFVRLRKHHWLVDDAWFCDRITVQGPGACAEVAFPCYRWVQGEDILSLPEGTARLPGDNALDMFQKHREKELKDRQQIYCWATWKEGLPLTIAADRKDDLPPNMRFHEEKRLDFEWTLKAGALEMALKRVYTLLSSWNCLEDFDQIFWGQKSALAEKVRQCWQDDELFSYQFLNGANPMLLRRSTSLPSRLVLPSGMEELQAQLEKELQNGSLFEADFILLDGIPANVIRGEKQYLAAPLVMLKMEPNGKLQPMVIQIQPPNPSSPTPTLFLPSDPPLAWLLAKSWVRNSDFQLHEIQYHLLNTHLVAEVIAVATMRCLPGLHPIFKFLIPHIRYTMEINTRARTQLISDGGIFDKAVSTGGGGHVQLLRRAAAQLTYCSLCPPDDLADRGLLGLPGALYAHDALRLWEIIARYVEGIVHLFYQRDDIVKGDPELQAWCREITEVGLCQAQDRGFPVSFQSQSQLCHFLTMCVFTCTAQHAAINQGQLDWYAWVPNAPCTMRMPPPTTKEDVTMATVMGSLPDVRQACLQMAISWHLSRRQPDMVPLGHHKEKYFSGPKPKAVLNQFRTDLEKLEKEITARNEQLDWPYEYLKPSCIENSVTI
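Hydroperoxide product was detected by ferrous iron/xylenol orange as the 573 to 405 nm absorbance ratio. Arachidonic acid at 40 uM (final) was turned over for 30 min at room temperature by 150 nM human 12hLO, pH 7.0 Hepes buffer, after 15 min compound preincubation.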
DT40 TDP1 CPT: growth inhibition of DT40 Tdp1-/-;hTDP1 cells with camptothecin (screen for TDP1 inhibitors) | chicken DT40 Tdp1-/-;hTDP1 cells + 20 nM CPT, ATP luminescence, 48 h | Potency, µM (highest dose often 46.2 µM), inactives show at the top dose activity change, negative = growth inhibition, actives largely listed as inhibitors | hit rate 12% among 420,000 | AID 686979; further: potency means the concentration at half of the fitted maximal effect; nearly all actives have a fitted effect of over 55% in size
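Chicken DT40 Tdp1-/- cells stably complemented with human TDP1 were seeded at 400 cells/well in medium containing 20 nM camptothecin, exposed to pin-transferred compounds, and grown at 37 °C for at least 48 hr. Viability was read as ATP luminescence.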
HT1080-NT tox: kills 2HG-producing HT-1080-NT fibrosarcoma cells | HT-1080-NT fibrosarcoma viability, CellTiter-Glo ATP luminescence, 48 h | Potency, µM (series often up to 46.1 µM), for inactives: at the top dose activity, negative = less viability, hits mostly cytotoxic | hit rate 1.6% among 360,000;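 further: NT is the 2HG producing partner of a matched IDH1 knockdown line; potency means the concentration at half of the fitted maximal effect; 0% = DMSO-treated cells and -100% = media-only wells without cells; nearly all actives have a fitted effect of over 55% in size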
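Viability by CellTiter-Glo luminescence after 48 h compound exposure at 37C of HT-1080-NT cells (750/well, RPMI, 5% FBS). % activity scaled between DMSO wells and medium-only wells, then curve-fitted and categorized by curve class.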
Active calls of the source: *; [ ] = remark or other dose. Unless noted, the call rests on the fitted dose curve; in most records, active means well fitted curve in the direction sought with a large enough effect; inconclusive means small, poorly fitted or top-dose-only effect, or another doubt; inactive means no such curve, though single readings can be large; an effect the other way counts as inactive or inconclusive. Unless noted, on the % scale 0 is the no-effect control and ±100 the full control effect.

`Nc1nc(NCCN2CCOCC2)nc(NCc2ccccc2)c1[N+](=O)[O-]` gave HT1080 IDH1KD tx -13%, IL1B secr inh -2, TDP1 cell noCPT 18µM*, ALOX12 inh -13%, DT40 TDP1 CPT inconclusive and HT1080-NT tox -6%.
Screening Cc1cccc(Nc2nc(N)c([N+](=O)[O-])c(N3CCOCC3)n2)c1 returned HT1080 IDH1KD tx -9%, IL1B secr inh -22, TDP1 cell noCPT inconclusive, ALOX12 inh -18%, DT40 TDP1 CPT -2% and HT1080-NT tox 1%.
COc1cccc(NC(=O)CN(C)C(=O)/C=C/c2ccc3ccccc3n2)c1 was read as HT1080 IDH1KD tx -11%, IL1B secr inh -77*, TDP1 cell noCPT -12%, ALOX12 inh inconclusive, DT40 TDP1 CPT 6% and HT1080-NT tox -7%.
CCCNC(=O)c1ccc(NC(=O)c2ccc(Cl)cc2)cc1 was read as ALOX12 inh 19%.
Screening CNC(=O)COc1c(Cl)cc(Cl)c2ccc(C)nc12 returned ALOX12 inh -4%.
`CCc1cccc(NC(=O)CN(C)S(=O)(=O)c2cccc3cccnc23)c1` gave HT1080 IDH1KD tx -1%, IL1B secr inh -23, TDP1 cell noCPT 16µM*, ALOX12 inh -8%, DT40 TDP1 CPT 16µM* and HT1080-NT tox 8%.
For CC(=O)c1c(C)nc2ccc(Cl)cc2c1-c1ccccc1 the results were ALOX12 inh -28%.
Screening O=C1CC(N2CCN(c3ccccc3O)CC2)C(=O)N1Cc1ccccc1 (stereo not given) returned HT1080 IDH1KD tx 0%, IL1B secr inh 0, TDP1 cell noCPT inconclusive, ALOX12 inh 6%, DT40 TDP1 CPT -18% and HT1080-NT tox 4%.
For CC1=C(C(=O)Nc2ccccc2F)C(c2ccsc2)C2=C(CC(c3ccccc3)CC2=O)N1 (stereo not given) the results were HT1080 IDH1KD tx -19%, IL1B secr inh -18, TDP1 cell noCPT 26µM*, ALOX12 inh 20%, DT40 TDP1 CPT 26µM* and HT1080-NT tox -17%.
O=C(Nc1nc(-c2ccccn2)cs1)C1CC1 was read as HT1080 IDH1KD tx -9%, IL1B secr inh -1, TDP1 cell noCPT 18µM*, ALOX12 inh 22%, DT40 TDP1 CPT 23µM* and HT1080-NT tox -6%.
Cc1ccc(-c2nccc(N3CCC(O)C3)n2)c(C)c1 (stereo not given) was read as ALOX12 inh 35µM*.
`O=C(NNC(=O)c1ccccn1)c1ccc(OC(F)F)cc1` gave HT1080 IDH1KD tx 21µM*, IL1B secr inh 51, TDP1 cell noCPT 4.6µM*, ALOX12 inh 10%, DT40 TDP1 CPT 5.8µM* and HT1080-NT tox inconclusive.
O=C(O)CCCC(=O)N1CCN(c2ccccc2Cl)CC1 was read as ALOX12 inh -3%.
For O=C(Nc1ccccc1)N(Cc1cccs1)c1ccccn1 the results were ALOX12 inh -2%.
COC(=O)c1ccc(N2CCN(C)CC2)c(NC(=O)c2cc3ccccc3o2)c1 was read as HT1080 IDH1KD tx 2%, IL1B secr inh 8, TDP1 cell noCPT 23µM*, ALOX12 inh -17%, DT40 TDP1 CPT 21µM* and HT1080-NT tox -1%.
`CCC1=NN(C(=O)CCc2ccccc2O)C(O)(C(F)(F)F)C1` (stereo not given) gave HT1080 IDH1KD tx 8%, IL1B secr inh -17, TDP1 cell noCPT inconclusive, ALOX12 inh -3%, DT40 TDP1 CPT -22% and HT1080-NT tox 21%.
For O=C(c1ccccc1F)N1CCN(c2ccc([N+](=O)[O-])c3ncccc23)CC1 the results were HT1080 IDH1KD tx -15%, IL1B secr inh -3, TDP1 cell noCPT 21µM*, ALOX12 inh -10%, DT40 TDP1 CPT 15µM* and HT1080-NT tox -5%.
For CN1CCN(CCOCCOc2c(Cl)cc(Cl)cc2Cl)CC1 the results were HT1080 IDH1KD tx -16%, IL1B secr inh -8, TDP1 cell noCPT 16µM*, ALOX12 inh inconclusive, DT40 TDP1 CPT inconclusive and HT1080-NT tox inconclusive.
Screening CCCOc1ccc(NC(=O)c2cccc3ccccc23)c2cccnc12 returned ALOX12 inh 12%.
For CCOC(=O)c1c(NC(=O)CSc2c[nH]c3ccccc23)sc2c1CCC2 the results were HT1080 IDH1KD tx inconclusive, IL1B secr inh -22, TDP1 cell noCPT 13µM*, ALOX12 inh -15%, DT40 TDP1 CPT inconclusive and HT1080-NT tox inconclusive.
COc1ccc(CCN2C(=O)CN(C3CCCCCC3)C(=O)C2c2ccc(Cl)cc2)cc1OC (stereo not given) was read as TDP1 cell noCPT 18µM*, ALOX12 inh -20% and DT40 TDP1 CPT inconclusive.
CC1(C)C=Cc2c(c3c(c4c(=O)c(-c5ccc(O)cc5)coc24)OC(C)(C)CC3)O1 was read as HT1080 IDH1KD tx inconclusive, IL1B secr inh inconclusive, TDP1 cell noCPT 26µM*, ALOX12 inh inconclusive, DT40 TDP1 CPT 18µM* and HT1080-NT tox 12%.
Screening c1ccc2c(-c3cc(C4CCNCC4)[nH]n3)cccc2c1 returned HT1080 IDH1KD tx 21µM*, IL1B secr inh -25, TDP1 cell noCPT inconclusive, ALOX12 inh -8%, DT40 TDP1 CPT 21µM* and HT1080-NT tox 23µM*.
`CC1CCCN(c2nc(NCc3ccco3)nc(N)c2[N+](=O)[O-])C1` (stereo not given) gave HT1080 IDH1KD tx -13%, IL1B secr inh -12, TDP1 cell noCPT inconclusive, ALOX12 inh -28%, DT40 TDP1 CPT inconclusive and HT1080-NT tox inconclusive.
Cc1ccc(NS(=O)(=O)c2ccc(NC(=O)c3cccs3)cc2)c(C)c1 was read as HT1080 IDH1KD tx -21%, IL1B secr inh 1, TDP1 cell noCPT inconclusive, ALOX12 inh -22%, DT40 TDP1 CPT inconclusive and HT1080-NT tox -28%.
